Screen size: about 55,000 sequences; about 5,800 (11%) were called active. No stated cut-off is given here; in the data, active = GI50 up to about 1.1 µM and inactive = higher. Shown is part of a subset that was picked to be rich in actives. Results with a measured potency or affinity are listed apart.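 Test compounds were applied to cells in 96-well plates for 48 hours at 5 doses. GI50 = concentration required for 50% inhibition of growth.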

The assay relates to CCRF-CEM. As to the kind of experiment: NCI tumour cell line growth inhibition, 48 h.
In the case of “[Bis(aminomethyl)tetramethylenesilane]dichloropaltinum(II), CHEMBL2146205”, the GI50 came out at 1560 nM.

As to “[Bis(aminomethyl)diethylsilane]tetrachloroplatinum(IV), CHEMBL2146203”, the GI50 is 283 nM.

Consider “mu-(1,7-nanodiamine-N,N')bis-(cis-aminedichloroplatimum (II)), CHEMBL2146215”, for which the GI50 came out at 925 nM.

With “[Bis(aminomethyl)dimethylsilane]dichloroplatinum (II), CHEMBL2146201”, the GI50 was 3660 nM.

“[Bis(aminomethyl)pentamethylenesilane]dichloropaltinum(II), CHEMBL2146202” came in with a GI50 of 202 nM.

The substance “[Bis(aminomethyl)pentamethylenesilane]tetrachloropaltinum(IV), CHEMBL2146204” registered a GI50 of 95.3 nM.

Turning to “ACRIFLAVINE HYDROCHLORIDE, CHEMBL5219995”, the GI50 stood at 233 nM.

In turn, CISPLATIN, CHEMBL11359 displayed a GI50 of 1120 nM.

With “[Bis(aminomethyl)tetramethylenesilane]tetrachloropaltinum(IV), CHEMBL2146189”, the GI50 was 246 nM.

“[Bis(aminomethyl)ethylmethylsilane]tetrachloroplatinum(IV), CHEMBL2146192” registered a GI50 of 381 nM.

In the case of “[Bis(aminomethyl)dimethylsilane]tetrachloroplatinum(IV), CHEMBL2146190”, the GI50 is 805 nM.

The substance “cis-Bis[[(trimethylsilyl)methyl]amino]tetrachloroplatinum(IV), CHEMBL2146191” returned a GI50 of 1230 nM.
